Assay results as given in PubChem BioAssay AID463193 (University of Pittsburgh Molecular Library Screening Center, 2010).
Among all 190,000 compounds or so, about 1,900 (1%) were called active. The sample holds actives, similar compounds and a random draw of the others, so the mix is not that of the screen.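 The calls were made as follows: active = percentage of spot-positive cells more than 3 SD above its plate mean, without a fluorescence outlier flag or 80% toxicity; inconclusive = no clear call, values can overlap the other calls; inactive = the rest.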

experiment: GFP-LC3 puncta formation changes – imaging, high-content, MEF GFP-LC3, primary screen (AID 463193); settings: autophagy, at 10 µM; % cells with GFP-LC3 spots: stronger effect = higher value; toxicity: measured here: cell loss, nuclei count;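 as to % cells with GFP-LC3 spots: spot-positive cell cutoff set from DMSO-treated cells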;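 as to toxicity: cell loss after 18 h compound exposure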

SMILES	% cells with GFP-LC3 spots	toxicity
CC(=O)C1(C)N(O)C(C)(C)C(c2cccs2)=[N+]1[O-] (centres undefined)	3.17% (inactive)	-3.76%
COc1cccc(CNC(=O)CCC2CCCN(C(=O)c3cc(C)[nH]n3)C2)c1 (centres undefined)	0.272% (inactive)	-19.2%
C=CCN1C(=O)C(Cc2ccc(OCC)cc2)SC1=Nc1ccc(C(=O)O)cc1 (centres undefined)	9.61% (inactive)	-5.34%
Cc1cn(C)c(=O)n(C)c1=O	8.58% (inactive)	10.3%
COc1ccc(OC)c(N=Cc2c(O)[nH]c3ccccc23)c1	30.3% (active)	10.8%
CCN(CC(=O)NCCc1ccccc1)S(=O)(=O)c1ccccc1	12% (inactive)	29.2%
CCn1nc(C)c(/C=N/NC(=O)Cc2ccc(Cl)cc2)c1C	4.23% (inactive)	8.44%
COc1ccc(N2CCN(c3ccc([N+](=O)[O-])nc3)CC2)cc1	7.77% (inactive)	4.08%
CCc1nnc(NS(=O)(=O)c2ccc(NC(=S)NC(=O)c3cccs3)cc2)s1	5.87% (inactive)	-9.89%
CCOC(=O)NNC(=O)c1ccc(Cl)cc1	2.34% (inactive)	8.61%
COc1ccc2[nH]c(C)c(CCN(Cc3cccs3)C(=S)Nc3ccccc3OC)c2c1	12.3% (inactive)	16.6%
CCOc1ccccc1N1CCN(C(=O)COc2ccc3c(C)cc(=O)oc3c2)CC1	3.98% (inactive)	7.33%
CN(c1ccccc1)S(=O)(=O)c1ccc(Cl)c(C(=O)OCC(=O)N2CCOCC2)c1	0.158% (inactive)	2.3%
COc1cccc(C(=O)N2CCCC(CCC(=O)NCc3ccc(F)c(F)c3)C2)c1 (centres undefined)	3.38% (inactive)	5.82%
CN(c1ccccc1)c1ccc(/C=c2\s/c(=C(/C#N)C(=O)C(C)(C)C)n(Cc3ccco3)c2=O)cc1	71.3% (active)	-2.03%
CC1CCc2sc(C(=O)N/N=C/C3CCCCC3)cc2C1 (centres undefined)	20.3% (active)	-2.28%
O=C(NNC(=O)c1cc2c(s1)CCCC2)c1ccccc1	9.94% (inactive)	-13.8%
Oc1c(CN2CCN(c3ccc(F)cc3)CC2)cc(Cl)c2cccnc12	52% (active)	33.9%
CC1CC2=C(CC1/C=N/NC(N)=S)C(C)(C)CCC2 (centres undefined)	39.4% (active)	20%
O=C(CSc1nc2ccccc2[nH]1)c1cccs1	0.463% (inactive)	5.37%
CCC(=O)c1ccc(OCC(O)CN2CCN(c3cccc(C(F)(F)F)c3)CC2)cc1 (centres undefined)	13.1% (active)	8.02%

SMILES	% cells with GFP-LC3 spots	toxicity
CCC(C)(C)NC(=O)C(c1ccccn1)N(C(=O)c1csnn1)c1ccccc1 (centres undefined)	3.17% (inactive)	14.8%
CC(=O)NC1=NN(C(C)=O)C(C)(c2ccc(C)cc2)S1 (centres undefined)	4% (inactive)	-6.62%
O=C(Cn1cc2c(n1)CCCCC2)NCCN1CCOCC1	5.99% (inactive)	-2.07%
COc1ccc(C2CC(c3ccc(C)cc3)Nc3nc(N)nn32)cc1 (centres undefined)	17.9% (inactive)	-20.4%
CCC(C)(C)NC(=O)/C=C/c1cc(OC)c(OC)c(S(=O)(=O)N2CCc3ccccc32)c1	11.3% (inactive)	20%
CCOC(=O)C1CCN(C(c2cc3cc(C)cc(C)c3[nH]c2=O)c2nnnn2C2CCCCC2)CC1 (centres undefined)	19.2% (active)	24.2%
Cc1ccc(N=Cc2c(O)cc(C)oc2=O)c(C)c1	9.61% (inactive)	4.32%
O=C(Nc1ccc2oc(-c3ccc4ccccc4c3)nc2c1)c1cccs1	3.28% (active)	-13.1%
CCO[C@@H]1OC(C(N)=O)=C[C@H](c2ccc(Br)cc2)[C@H]1CCCO	18.2% (inactive)	10.9%
CN(C)c1ccc(NC(=O)CSc2n[nH]c(-c3ccco3)n2)cc1	5.18% (inactive)	-4.21%
CN1CCN(NC(=O)c2ccc(S(=O)(=O)N3CCCCCC3)cc2)CC1	1.83% (inactive)	28%
Nc1nonc1-c1nc2ccccc2n1CCC(=O)O	6.83% (inactive)	0.889%
CN(C)S(=O)(=O)N1CCN(c2ccc([N+](=O)[O-])cc2)CC1	20% (active)	4.08%
Cc1nonc1NC(=O)CSc1nc2ccccc2cc1C#N	0.583% (inactive)	-8.81%
CCCCCC1CCC(c2nnc(SCC(C)=O)o2)CC1 (centres undefined)	10.7% (active)	-6.19%
C/C(=N\NC(=O)c1ccc(NS(=O)(=O)c2cccs2)cc1)c1ccc2ccccc2c1	20.7% (inactive)	-14.3%
CCn1c(O)c(N=NC(=O)c2cccc(S(=O)(=O)N3CCCCC3)c2)c2ccccc21	17.3% (inactive)	3.19%
CCc1cc(Br)ccc1NC(=O)C1CCCO1 (centres undefined)	2.25% (inactive)	-4.23%
Cc1ccc(N2CCN(S(=O)(=O)N(C)C)CC2)cc1Cl	10.8% (inactive)	7.23%
CC(=O)c1ccc(N=C2SCCCN2C(=O)C2CCCCC2)cc1	1.47% (inactive)	-1.61%
CN(C)/N=C/c1cc(Cl)cc([N+](=O)[O-])c1O	9.47% (inactive)	-11.7%
